# Test results: PubChem BioAssay (Tox21)
# “And” between values parts separate entries of the source, which are not always exact repeats. Equal values may be shown once. Records with an inconclusive call do not appear. A call without a number means that no potency is given here. Some compounds were tested as several samples or in several runs, with calls that do not always agree. The source made the active and inactive calls. The call rests on the fitted dose curve; in most records, active means well fitted inhibition curve with a large enough effect in the repeat runs; inconclusive means weak or mixed curves, or effect the other way; inactive means no such curve, though single readings can be large or run the other way.
# Assay: qHTS assay to identify small molecule antagonists of the retinoic acid receptor (RAR) signaling pathway (AID 1159552; further: nearly all actives have a fitted effect of over 50% in size)
# Details: C3RL4 RARE luciferase reporter, retinol-stimulated, 6 h; series mostly up to 92.4 µM
# In short: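 Retinol at 1 uM final stimulated RARE-luciferase expression in C3RL4 cells exposed to test compounds for 6 hr at 37 C. Reduced luminescence, read 30 min after detection reagent, indicated pathway antagonism.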
# Potency means the concentration at half of the fitted maximal effect.
SMILES,Potency,"activity, negative = inhibition"
CC(=O)CC(=O)Nc1ccc2[nH]c(=O)[nH]c2c1,inactive,–
CC(C)CCCCCCc1ccc(O)cc1,27.3 µM (active),–
COc1ccc(COC(C)=O)cc1,inactive,–
CCc1ccc(C(c2ccc(CC)cc2)C(Cl)Cl)cc1,inactive,–
Cc1cccc2n[nH]nc12,inactive,–
C=CC(=O)OCCCCCCCC,inactive,–
CCCCN(CCO)CCCC,inactive,–
CCCCC/C=C/CC1CC(=O)OC1=O (stereo unspecified),inactive,–
Nc1nc2ccccc2[nH]1,inactive,–
O=C1Nc2ccccc2C1(c1ccc(O)cc1)c1ccc(O)cc1,61.1 µM (active),–
CC(=O)Nc1ccc(C(=O)CCl)cc1,inactive and 48.6 µM (active),–
CCC[C@H](N[C@@H](C)C(=O)N1[C@H](C(=O)O)C[C@@H]2CCCC[C@@H]21)C(=O)OCC,inactive,–
CC1=CC(=O)c2ccccc2C1=O,30.6 µM (active),–
O=C(OCc1ccccc1)c1ccc(O)cc1,inactive,–
C=CS(=O)(=O)O,inactive,–
CCCCCCCCCCCCCCCCCl,–,-10.4% [at 19 µM] (inactive)
O=Cc1ccc(Cl)cc1,inactive,–
CCC(CO)(CO)COCC(CC)(CO)CO,inactive,–
CCCC(=O)c1ccccc1,inactive,–
c1ccc2cc3c(ccc4ccccc43)cc2c1,inactive,–
CCOc1ccc2c(c1)C(C)=CC(C)(C)N2,inactive,–
Cc1cccc(O)c1C,inactive,–
C#CC(C)(CC)OC(=O)c1ccccc1C(=O)O (stereo unspecified),inactive,–
CC1=C(C=O)C(C)(C)CC=C1,inactive,–
CO[Si](OC)(OC)c1ccccc1,inactive,–
CC(C)(C)NCC(O)COc1ccccc1OCC1CCCO1 (stereo unspecified),inactive,–
